The record followed here is article PMC4552634, “A New Set of Chemical Starting Points with Plasmodium falciparum Transmission-Blocking Potential for Antimalarial Drug Discovery” (PLoS ONE, 2015).

Each structure is given as a SMILES string. The campaign covered roughly 13,000 compounds. About 3,200 (25%) showed an effect of 50% or more. This is one part of the list.

This test concerns P. falciparum stage V gametocytes. Also noted: BacTiter-Glo ATP luminescence viability of purified stage V gametocytes in 384-well plates, per cent inhibition versus DMSO. Conditions: 48 h, 5 µM; inhibitor.
In the case of `C=CCc1ccccc1OCC(O)CN(C1CCCCC1)C1CCCCC1` (stereo not drawn) [TCMDC-123906], the % Inhibition – broadly, the drop in the measured response relative to a control, in per cent – is listed as -42.05%. On to `CN(C)CCNC(=O)[C@H](CC1CCCCC1)NC(=O)c1ccc(O)c(-c2ccc(Cl)c(Cl)c2)c1` [TCMDC-140865], for which the “% Inhibition” value came out at 44.5%. On to `CCCCCCCN(CCCCCCC)CCCC(=O)Nc1ccnc2ccc(OC)cc12.O=C(O)C(=O)O` [TCMDC-139843], for which the “% Inhibition” value was found to be -16.87%. On to `c1cc(C2=N[C@H]3CCCC[C@@H]3N2)ccc1OCCCOc1ccc(C2=N[C@@H]3CCCC[C@H]3N2)cc1` [TCMDC-137803], for which the “% Inhibition” value was 109.5%. As to `O=C(Nc1cccc(-c2cccc(-c3nc4ccccc4[nH]3)c2)c1)Nc1ccc(F)c(F)c1F` [TCMDC-133226], the “% Inhibition” value was -1.107%. On to `O=C(NCC1CCCCC1)c1cc(=O)c2ccccc2o1` [TCMDC-123621], for which the “% Inhibition” value is on record as 8.117%. Regarding `c1ccc(C2CCC(N3CCC(N4CCN(c5ccccc5)CC4)CC3)CC2)cc1` (stereo not shown) [TCMDC-124572], the “% Inhibition” value turned out to be 20.28%. In the case of `O=C(Cc1ccc(NC(=O)c2ccc(O)c(-c3ccc(Cl)c(Cl)c3)c2)cc1)NCCN1CCCCC1` [TCMDC-140861], the “% Inhibition” value is recorded as -19.27%. Regarding `CCCCNc1cc(NCCCC)c2c(n1)[nH]c1ccccc12` [TCMDC-131827], the “% Inhibition” value was -13.41%. Next, `O=C(Nc1cccc(-c2ccc(-c3nc4ccc(C(F)(F)F)cc4[nH]3)cc2)c1)c1cnc[nH]1` [TCMDC-136938]: -50.65%; `CC(=O)Nc1sc(C)c(C)c1CN1CCc2ccccc2C1` [TCMDC-124498]: -41.39%. Consider `O=C(Nc1cccc(CN2CCCN(Cc3ccc(O)cc3)CC2)c1)c1cc2ccccc2s1` [TCMDC-141878], for which the “% Inhibition” value is given as 32.43%. The figure for `N=C(N)NN=CC(=O)Nc1cc([N+](=O)[O-])cc([N+](=O)[O-])c1` [TCMDC-137446] is 15.96%. Regarding `O=C(Nc1ccc(F)cc1)N1CCCN(c2ccnc3cc(Cl)ccc23)CC1` [TCMDC-133584], the “% Inhibition” value was -23.79%. On to `CCCC(C)Nc1nc(C)cc(N[C@@H](Cc2ccccc2)C(=O)NCCc2ccccc2)n1` (stereo partly shown) [TCMDC-134766], for which the “% Inhibition” value was 6.892%. For the molecule `O=C(O)C(F)(F)F.O=C(O)CCc1ccc(-c2c[nH]c3ncc(-c4ccc5ncccc5c4)cc23)cc1` [TCMDC-136336], the “% Inhibition” value was 14.57%. `CC(=NNC(=S)NC(c1ccccc1)c1ccccc1)c1ccccn1` [TCMDC-137894]: the “% Inhibition” value was -31.88%. Take `CC(C)(C)NS(=O)(=O)c1cc(C(=O)N2CCC(CCN3CCC(O)(c4cccc(C(F)(F)F)c4)CC3)(c3cccc(F)c3)CC2)c(Cl)cc1F` [TCMDC-135886]: the “% Inhibition” value came to 93.87%. As for `COc1cc2nc(N(C)Cc3cccc(I)c3)nc(N)c2cc1OC` [TCMDC-131898], the “% Inhibition” value is recorded as -39.77%. On to `Cc1ccc(-c2cc3nc4c(c(NCCCn5ccnc5)n3n2)CCC4)cc1` [TCMDC-124390], for which the “% Inhibition” value is 12.49%. The figure for `Cc1ccc(S(=O)(=O)NC2=NC(C)(C)N(OCc3ccc(Cl)c(Cl)c3)C(N)=N2)cc1` [TCMDC-131711] is 22.12%. Turning to `O=C(O)c1ccc(NC(=O)C2CC(=O)N(Cc3ccc(Cl)cc3)C(=Nc3ccc(Cl)cc3)S2)cc1` (stereo not shown) [TCMDC-124036], the “% Inhibition” value is reported as -57.25%.

As to `COc1ccc(NC(=O)[C@H](CC(C)C)Nc2ccnc(Nc3ccccc3)n2)cc1` [TCMDC-134750], the “% Inhibition” value is -9.476%. Consider `Cc1cccc2[nH]c(-c3cccc(-c4ccc(NC(=O)C(C)CN5CCN(C)CC5)cc4)c3)nc12` (stereo not drawn) [TCMDC-137151], for which the “% Inhibition” value amounted to 58.09%. In the case of `CCOC(=O)c1cccc(N/C(N)=N/c2nc(C)cc(NCCc3ccccc3)n2)c1` [TCMDC-138372], the “% Inhibition” value is on record as 76.13%. Turning to `O=C(/C=C/c1ccc(Cl)c(Cl)c1)NCCCCCN1CCCN(C(=S)Nc2ccc(Cl)c(Cl)c2)CC1` [TCMDC-135896], the “% Inhibition” value is -3.43%. Turning to `O=C(Cc1cnc[nH]1)Nc1ccc(-c2ccc(-c3nc4ccc(F)cc4[nH]3)cc2)cc1` [TCMDC-136781], the “% Inhibition” value is given as -5.638%. `O=C(Nc1ccc2nc3n(c(=O)c2c1)CCCCC3)C(=O)N1CCC(Cc2ccccc2)CC1` [TCMDC-125294]: the “% Inhibition” value is given as -23.73%. In the case of `Cc1nc(-c2ccc(-c3ccc(C(=O)Nc4ccc(-n5ccnc5)c(N5CCN(C)CC5)c4)cc3)c(C)c2)no1` [TCMDC-131988], the “% Inhibition” value is recorded as 33.17%. As to `CNC(=O)c1cnc(Nc2ccc(OCC(O)CN(C)C)cc2)nc1Nc1cccc(OC(C)C)c1` (stereo not shown) [TCMDC-141389], the “% Inhibition” value came to 97.53%.

Turning to `COc1ccc(N2CCN(CCCCNC(=O)c3ccc(NC(=O)c4cc(C(F)(F)F)cc(C(F)(F)F)c4)cc3)CC2)c(OC)c1` [TCMDC-138227], the “% Inhibition” value is 7.888%. For `CC1CN(Cc2cccc(F)c2)CCN1c1ccc(NC(=O)c2ccc(F)cc2)cc1` (stereo not shown) [TCMDC-135017], the “% Inhibition” value is -0.6551%. For the molecule `Nc1ccc(-c2nc3c(ccc4ccccc43)[nH]2)cc1` [TCMDC-124395], the “% Inhibition” value is 24.31%. On to `O=C(/C=C/c1ccc(C(F)(F)F)cc1)NCCCCCN1CCCN(C(=O)Nc2cccc(Cl)c2)CC1` [TCMDC-136108], for which the “% Inhibition” value was -11.12%.

Regarding `O=C(Nc1ccc(Cn2ncc(N3CCCNCC3)c(Cl)c2=O)cc1)Nc1cccc(Oc2ccccc2)c1` [TCMDC-133316], the “% Inhibition” value is given as 4.228%.

Take `O=C(/C=C/c1ccc(Cl)cc1)NCCCCCN1CCC(C(=O)Nc2ccc(Cl)c(Cl)c2)CC1` [TCMDC-136123]: the “% Inhibition” value is -40.47%.

On to `COc1ccccc1NC(=O)CSc1nc2cccnc2n1-c1ccccc1OC` [TCMDC-123645], for which the “% Inhibition” value is recorded as 66.58%. As for `N#Cc1ccc2c(c1)CN(CCC1CCC(NC(=O)c3cc4cnccc4[nH]3)CC1)CC2` (stereo not shown) [TCMDC-139174], the “% Inhibition” value is reported as -27.42%. Regarding `CCc1cc(-c2n[nH]c(C(F)(F)F)c2-c2ccccc2)c(O)cc1OC` [TCMDC-123700], the “% Inhibition” value worked out at 70.95%. With `CN1CCN(CCCNCc2ccccc2-c2cccc(CNCc3ccc4c(c3)OCO4)c2)CC1` [TCMDC-140476], the “% Inhibition” value was found to be 103.3%. In the case of `CCNC(=O)Nc1cccc(-c2ccc(-c3nc4cccc(C)c4[nH]3)s2)c1` [TCMDC-133169], the “% Inhibition” value is recorded as -0.5138%. The figure for `CCN1CCC(N2CCC(n3c(C)nc4cc(C(F)(F)F)ccc43)CC2)CC1` [TCMDC-124671] is 0.4186%.

On to `N#Cc1ccc(N2CCN(Cc3ccc(-c4ccc(-c5nc6ccccc6[nH]5)s4)cc3)CC2)nc1.O=C(O)C(F)(F)F` [TCMDC-133119], for which the “% Inhibition” value was found to be -24.51%.
